The values that follow come from PubChem BioAssay AID1468 (National Center for Advancing Translational Sciences (NCATS), 2008).

The structures appear in SMILES notation. Screen size: about 280,000 compounds; about 1,100 (0.39%) were called active. Where a call stands in place of a potency, no number is given. Another 7% or so got no clear call; they are omitted. This is one part of a sample in which actives are shown more often than they occur. Calls come from the whole dose curve; as a rule, active = well fitted inhibition curve with a large enough effect; inconclusive = small, poorly fitted or top-dose-only effect, or effect the other way; inactive = flat fitted curve, though single readings scatter.
Potency is the fitted concentration of half-maximal effect.

Chain of Microtubule-associated protein tau (Homo sapiens) (P10636 561-689 P618L limits assumed): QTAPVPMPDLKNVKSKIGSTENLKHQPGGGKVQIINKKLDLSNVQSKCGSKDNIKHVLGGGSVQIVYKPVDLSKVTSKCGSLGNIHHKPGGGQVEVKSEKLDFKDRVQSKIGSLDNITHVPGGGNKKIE

The experiment has as its target Microtubule-associated protein tau (Homo sapiens) (UniProt P10636). In words: qHTS for Inhibitors of Tau Fibril Formation, Fluorescence Polarization. Note: nearly all actives have a fitted effect of over 55% in size. The following applies: K18 P301L tau heparin fibrillization, Alexa594 FP, 6 h; series mostly up to 57.7 µM. The text has this: NIH Molecular Libraries Probe Production Network [MLPCN]
NIH Chemical Genomics Center [NCGC]
Assay Provider: Carlo Ballatore, University of Pennsylvania
The microtubule-associated protein tau is an abundant protein in the axons of neurons that stabilizes microtubules. With its ability to modulate microtubule dynamics, tau contributes directly or indirectly, to key structural and regulatory cellular functions. Particularly important is the influence tau exerts on axonal transport, which allows signaling molecules, trophic factors and other essential cellular constituents to travel along the axons. Under pathological conditions, tau becomes sequestered into insoluble aggregates called neurofibrillary tangles. This phenomenon is believed to have pathological consequences by promoting axonal transport deficits that ultimately lead to synaptic dysfunction and neuronal loss. To identify inhibitors of tau aggregation, a heparin-induced tau fibril formation assay was used that employed a recombinantly expressed fragment of tau, K18 (Q242-E372), bearing a P301L mutation (Gustke et al. 1994; Hong et al. 1998).
Gustke, N., B. Trinczek, et al. (1994). "Domains of tau protein and interactions with microtubules." Biochemistry 33(32): 9511-22.
Hong, M., V. Zhukareva, et al. (1998).
Li, W. and V. M. Lee (2006). "Characterization of two VQIXXK motifs for tau fibrillization in vitro." Biochemistry 45(51): 15692-701.
von Bergen, M., S. Barghorn, et al. (2001). "Mutations of tau protein in frontotemporal dementia promote aggregation of paired helical filaments by enhancing local beta-structure." J Biol Chem 276(51): 48165-74.
NCGC Assay Protocol Summary:
For screening, 2 uL/well human K18 P301L (15 uM unlabeled and 0.24 uM Alexa 594-labeled tau final concentrations) in reagent buffer (100 mM sodium acetate pH 7) was dispensed into black solid 1536-well plates (Grenier) using a solenoid-based dispenser. Following transfer of 23 nL compound or DMSO vehicle by a pin tool, 2 uL/well heparin (20 uM final concentration) in reagent buffer was added and the plate centrifuged 15 s at 1000 RPM. Plates were incubated 6 hr at 37 C and then 1 uL/well ThT (30 uM final concentration) was added. After a 1 hr ambient incubation, the plates were read by an Envision (Perkin Elmer) to monitor Alexa 594 FP (555 nm excitation and 632 nm emission).
Keywords: NIH Roadmap, MLPCN, MLI, MLSMR, NCGC, qHTS, tau, tauopathies, Alzheimer's disease, fibril, neurodegeneration, aggregation
With `Oc1cc(O)c2c(c1)OC(c1ccc(O)c(O)c1)C(O)C2` (configuration not stated), the Potency is 14.1 µM (active).
In the case of `CCOC(=O)C1CCCN(C(=O)c2ccc(-n3ccc4ccccc43)s2)C1` (configuration not stated) it was “inactive”; in that of `Cc1ccc(NC(=O)Nc2cccc(C(F)(F)F)c2)nc1`, “inactive”; in that of `O=C(Cn1c(-c2cccs2)cc2ccccc21)NCCc1ccc(Cl)cc1`, “inactive”.
The result for `COc1ccc2[nH]cc(/C=C(/C#N)S(=O)(=O)c3ccccc3)c2c1` reads 28.2 µM (active).
In the case of `Cc1ccc(-c2nnc(SCC(=O)NCc3ccccc3)nc2-c2ccc(C)cc2)cc1` it was “inactive”.
As to `Cc1ccc(Cl)cc1N1CCN(C(=O)CN2C(=O)COc3ccc(S(=O)(=O)N4CCOCC4)cc32)CC1`, the Potency entry is “inactive”.
In the case of `COc1ccc(N2CCN(c3nc(-c4ccccc4F)nc4ccccc34)CC2)cc1` it was “inactive”; in that of `O=C1C(c2ccccn2)=[N+]([O-])c2ccccc21`, 7.94 µM (active); in that of `CC1CCCCN1CC(=O)N1CCCc2c1c(=O)oc1ccc(OCc3ccccc3)cc21` (configuration not stated), “inactive”.
In the case of `COc1ccc(-c2noc(-c3ccc(N4CCN(c5ccccc5)CC4)c([N+](=O)[O-])c3)n2)cc1OC` it was “inactive”; in that of `CC(=O)c1ccc(N2CCN(C(=O)c3ccc4nc[nH]c4c3)CC2)cc1`, “inactive”.
In the case of `COc1ccccc1-c1nnc(SCC(N)=O)o1` it was “inactive”; in that of `O=c1[nH]c2ccccc2n2c(-c3ccccc3)nnc12`, 14.1 µM (active); in that of `COc1ccc(S(=O)(=O)NCc2cccn2Cc2cccc(C)c2)cc1Cl`, “inactive”.
Regarding `c1ccc(CSc2nnc(-c3ccco3)c(-c3ccco3)n2)cc1`, the Potency is 12.6 µM (active).
Take `CSc1ccc(S(=O)(=O)NC2CCCCC2)cc1`: the Potency entry is “inactive”.
For `CCC(C)NC(=O)C1c2ccccc2Oc2ccccc21` (configuration not stated), the Potency result was “inactive”.
The result for `COc1ccc(-c2csc(-c3c(N)c(C(=O)c4ccc(OC)c(OC)c4)n4ccccc34)n2)cc1` reads “inactive”; that for `Cn1sc(=O)c2cc(S(=O)(=O)NC3CC3)ccc21`, 28.2 µM (active); that for `CCN(CC(=O)NCCc1ccccc1)S(=O)(=O)c1ccc(C)cc1`, “inactive”.
Turning to `O=[N+]([O-])c1ccc(N=Cc2c(O)ccc3ccccc23)cc1`, the Potency entry was “inactive”.
The result for `Brc1ccc2c(c1)NC(c1cccnc1)=NC(c1ccccc1)=N2` reads “inactive”; that for `O=C(OCc1cc(=O)n2nc(C3CC3)sc2n1)c1ccccc1Cl`, “inactive”.
For the molecule `CCCC(=O)Nc1cc(C(=O)NCc2ccc(OC)cc2)ccc1S(=O)(=O)c1ccc(Cl)cc1`, the Potency entry is “inactive”.
`O=C(NCCOc1ccccc1F)Nc1ccc(Br)cc1`: the Potency entry is “inactive”.
The result for `COc1ccc(S(=O)(=O)NC(C)C)cc1C(=O)NC1CCCCC1` reads “inactive”; that for `CCOc1ccc(CNC(=O)c2cc(-c3ccc(Cl)s3)nc3ccccc23)cc1`, “inactive”.
The result for `FC(F)(F)c1cc(Nc2nc3ccccc3c3nncn23)ccc1Cl` reads 10 µM (active); that for `COc1ccccc1/C=C/c1nc(C#N)c(NC(C)c2ccccc2)o1` (configuration not stated), “inactive”; that for `Oc1c(C=Nc2cccc3nsnc23)ccc2ccccc12`, 3.98 µM (active).
Consider `Cc1ccc(S(=O)(=O)c2ccc(Oc3ccccc3)cc2)cc1`, for which the Potency result was “inactive”.
